# High-throughput results as filed in PubChem.
# Only some compounds are listed: those with a hit (about 3.6% of all), similar ones and a draw of the others.
# ERb coact inh: blocks coactivator binding to human estrogen receptor beta; TR-FRET ER-beta LBD / SRC1-Cy5 peptide binding; receptor agonist-loaded with 1 µM estradiol; inhibition, % at 25.6 µM; 86,000 tested, 1.3% active; AID 633;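 active = compounds whose percent inhibition of the receptor-coactivator binding signal exceeds about 50% in the single-dose screen, limit read from the data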;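 also: 0% = receptor plus peptide wells without compound and 100% = peptide-only wells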
# ERa coact inh: blocks coactivator binding to human estrogen receptor alpha; P03372; TR-FRET ER-alpha LBD / SRC-1 peptide, estradiol-bound; inhibition, % at 25.6 µM; 86,000 tested, 1.7% active; in the data active = inhibition above about 50%;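 also: 0% = receptor plus peptide control and 100% = peptide only without receptor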
# Target sequence (P03372 whole entry, looked up, the tested form may be a part): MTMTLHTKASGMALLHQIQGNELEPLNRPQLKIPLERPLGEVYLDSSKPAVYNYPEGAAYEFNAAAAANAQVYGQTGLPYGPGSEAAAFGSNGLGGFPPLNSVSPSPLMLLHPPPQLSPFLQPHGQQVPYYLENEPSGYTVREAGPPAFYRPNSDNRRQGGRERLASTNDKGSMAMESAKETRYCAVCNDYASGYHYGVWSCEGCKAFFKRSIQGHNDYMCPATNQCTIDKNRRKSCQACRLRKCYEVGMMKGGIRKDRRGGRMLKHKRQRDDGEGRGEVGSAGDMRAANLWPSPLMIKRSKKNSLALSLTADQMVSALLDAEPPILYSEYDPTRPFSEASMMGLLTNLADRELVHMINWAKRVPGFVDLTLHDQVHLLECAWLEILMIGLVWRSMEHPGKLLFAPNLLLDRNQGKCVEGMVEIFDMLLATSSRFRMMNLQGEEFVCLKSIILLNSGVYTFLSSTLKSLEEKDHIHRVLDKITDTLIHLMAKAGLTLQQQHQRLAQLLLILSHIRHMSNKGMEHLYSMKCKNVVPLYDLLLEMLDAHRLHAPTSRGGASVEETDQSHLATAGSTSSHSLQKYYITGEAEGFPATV
# Smad3 inh: blocks human Smad3 binding to FoxH1 peptide; TR-FRET Smad3/Dy647-FoxH1 peptide binding, europium anti-His; 88,000 tested, 0.29% active; AID 630; P84022; inhibition, % at 25 µM;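 active = compounds that reduce the energy-transfer binding signal between the protein and its labelled peptide by more than half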;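 also: 0% = Smad3 plus labelled peptide maximal FRET and 100% = peptide-only background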
# Calb biofilm kill: kills Candida albicans biofilms; C. albicans biofilm + clotrimazole, Alamar Blue; inhibition, % at 6 µM; 85,000 tested, 0.14% active; AID 834;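 active = inhibition above 20%; inactive = inhibition below 20%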;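 also: preformed 24 hr biofilms exposed to compound for 48 hr; 0% = biofilm without compound and 100% = blank killed by clotrimazole plus chlorhexidine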
# ERa coact pot: enhances coactivator binding to human estrogen receptor alpha | P03372 | TR-FRET ERalpha-LBD/SRC-Cy5 coactivator binding, 2 h; 100 = basal binding, no effect | coactivator binding (% of control), % at 25.6 µM | 86,000 tested, 1.3% active; in the data active = activity above about 200%;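 also: binding measured in presence of low estradiol as agonist stimulus; 0% = peptide alone without receptor and 100% = receptor with peptide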
# Starred values were filed as active, the others as inactive; nt = no result shown; [ ] = remark or other dose.
SMILES,ERb coact inh,ERa coact inh,Smad3 inh,Calb biofilm kill,ERa coact pot
COc1ccc(N2Cc3cccc(C(=O)N4CCN(C(=O)c5ccco5)CC4)c3C2=O)cc1,68*,71*,29,-5,84
CCOc1ccc2nc(SCC(=O)NC(=O)NCc3ccco3)[nH]c2c1,56*[fluorescence artefact?],38,-22,-3,74
COc1cccc(C(=O)Nc2nc(-c3ccc(S(=O)(=O)N4CCOCC4)cc3)cs2)c1,5,-34,6,2,463*[fluorescence artefact?]
CN1CCN(C2=C(Cl)C(=O)C(c3cnc(N4CCCCC4)s3)=C(Cl)C2=O)CC1,72*[fluorescence artefact?],46,19,5,57
Cc1ccc(C(C)C)c(OCC(O)CN2CC(C)OC(C)C2)c1 (centres undefined),51*[fluorescence artefact?],-2,-5,11,97
CCOc1ccc(N(CC(=O)NCc2ccco2)S(=O)(=O)c2ccc(OC)c(OC)c2)cc1,26,20,-10,7,77
CC(C)CSc1nc2c(c(=O)[nH]c(=O)n2C)n1CC(O)COc1cccc2ccccc12 (centres undefined),56*,13,-12,-1,75
CN1CCN(CN2C(=O)[C@H]3[C@H]4C=C[C@@H]([C@@H]3C2=O)[C@H]2[C@@H]3C(=O)N(CN5CCN(C)CC5)C(=O)[C@@H]3[C@@H]42)CC1,nt,nt,57*,nt,nt
Nc1nc(SCC(=O)C2CCC(Br)CC2)c2[nH]cnc2n1 (centres undefined),nt,nt,8,nt,nt
O=S(=O)(c1cccc(-c2cn3cccnc3n2)c1)N1CCCCCC1,32,58*,-5,4,124
CCOC(=O)Cc1csc(NC(=O)CCN2C(=O)c3ccccc3C2=O)n1,97*[fluorescence artefact?],2,-3,10,98
COc1ccc(CCn2c(=S)[nH]c3cc(C(=O)NCc4ccco4)ccc3c2=O)cc1OC,55*[fluorescence artefact?],71*[fluorescence artefact?],16,1,88
COc1c(C)cccc1C(=O)NC(=S)Nc1ccc2c(c1)Cc1ccccc1-2,6,-1,2,4,245*[fluorescence artefact?]
COc1cccc(NC(=O)c2ocnc2C)c1,20,14,1,10,89
O=c1c[n+](CCCC[n+]2cc(=O)o[nH]2)[nH]o1,nt,nt,-7,nt,nt
Cc1nc(OCC(=O)c2ccc(Cl)cc2)c(C#N)c2c1COC(C)(C)C2,-9,2,-3,4,773*[fluorescence artefact?]
CC(=O)Nc1sc(NC(=O)c2ccccc2)nc1-c1cccs1,4,-12,-5,6,136
COc1ccc(C2CCCN2C(=O)Nc2ccccc2)cc1OC (centres undefined),-6,-5,-5,6,105
CC(=O)Nc1ccc(Nc2nc(C)nc3c2oc2ccccc23)cc1,6,-2,-3,10,96
Cc1ccc2[nH]c(=O)c(-c3nc4cc(C)ccn4c3NCc3ccco3)cc2c1,39,73*[fluorescence artefact?],3,10,151
O=C(Oc1ccc(-c2cnc3ccccc3n2)cc1)c1ccc(Br)o1,23,35,-79,-6,489*
CSc1nc2ccc(NS(=O)(=O)c3ccc4c(c3)OCCO4)cc2s1,-1,-8,18,2,93
O=C(CSc1nc2c(c(=O)n1-c1ccc(Cl)cc1)SCC2)Nc1ccc2c(c1)OCCO2,6,8,8,14,110
CCCCc1nc2ccccc2n2cc3c(=O)n(C)c(=O)n(C)c3c12,2,-1,-2,-5,98
O=C(NC1CCCCC1)C(c1ccccc1)N1CCc2ccccc21 (centres undefined),-1,99*[fluorescence artefact?],10,9,95
SMILES,ERb coact inh,ERa coact inh,Smad3 inh,Calb biofilm kill,ERa coact pot
O=C(COC(=O)COc1ccc(Nc2ccccc2)cc1)NCc1ccco1,52*[fluorescence artefact?],30,-4,4,69
CCCNC(=O)N1CCN(S(=O)(=O)c2ccc(C)c(C)c2)CC1,-13,-3,2,20*,113
Cc1ccc(-c2nc(S(=O)(=O)c3ccc(F)cc3)c(SCC(=O)NCC3CCCO3)o2)cc1 (centres undefined),25,67*[fluorescence artefact?],-8,2,107
Cc1ccnc(NS(=O)(=O)c2ccc(NC(=O)Cc3cccs3)cc2)n1,62*,67*,1,-1,49
Cc1ccc(NCc2ccccc2O)cc1,-5,3,10,5,100
COc1ccc(CC(=O)Nc2ccc(-c3noc(-c4ccccc4OC)n3)cc2)cc1,16,31,3,2,328*[fluorescence artefact?]
O=C(c1ccc(Oc2ccccc2)cc1)c1nc2c(n1O)CCCC2,-12,-4,-1,2,97
CCCCn1c(NC(=O)CC)c(C#N)c2nc3ccccc3nc21,43,72*,16,2,221*[fluorescence artefact?]
CCOC(=O)c1ccccc1NC(=O)COc1cc(=O)n(CC)c2ccccc12,45,19,5,5,278*[fluorescence artefact?]
N=c1c(S(=O)(=O)c2ccccc2)cc2c(=O)n3ccccc3nc2n1CCN1CCOCC1,0,-3,12,3,129
CSc1nnc(-c2sc3cc(C(F)(F)F)cnc3c2-c2cccnc2)n1C,-8,3,-14,54*,102
CCc1ccc(S(=O)(=O)c2n[nH]n3c2nc(=O)c2ccccc23)cc1,7,6,-3,6,560*[fluorescence artefact?]
Cc1cc(N2C(=O)C3CC=CCC3C2=O)no1 (centres undefined),1,-5,4,8,104
Cc1cc(C)c2c(=O)[nH]c(SCC(=O)c3ccc(C(C)C)cc3)nc2n1,12,12,-10,-1,558*[fluorescence artefact?]
CC1CN(c2oc(-c3ccco3)nc2S(=O)(=O)c2ccccc2)CC(C)O1 (centres undefined),-1,-4,-1,-7,105
O=C(Nc1ccc(-c2nc3ccc(NC(=O)c4cccs4)cc3[nH]2)cc1)c1cccs1,55*,91*[fluorescence artefact?],54*[fluorescence artefact?],1,108
CCOc1cc(/C=C2/C(=N)N3C=CSC3=NC2=O)ccc1OCCCOc1ccccc1C,33,38,1,9,79
COC(=O)COc1ccc(S(=O)(=O)Nc2ccc(NC(C)=O)cc2)cc1C,-6,-5,-15,5,143
COc1ccc(C2SCC(=O)N2c2c(C)n(C)n(-c3ccccc3)c2=O)cc1OC (centres undefined),-13,-2,-21,6,105
CC1CCN(C(=O)CSc2nc3c(cnn3-c3ccc(Cl)cc3)c(=O)[nH]2)CC1,2,6,4,-1,145
C[C@H](CN(C)C)C(O)(c1ccccc1)c1ccccc1,nt,nt,14,nt,nt
Cn1nc(C(=O)Nc2sccc2C(N)=O)ccc1=O,54*[fluorescence artefact?],63*[fluorescence artefact?],5,3,21
COc1ccc(Oc2ncnc3c2oc2ccc(Br)cc23)cc1,30,43,0,8,416*
